This note sets out measurements from PubChem BioAssay (EPA / NIEHS).

Inconclusive results are not listed. Activity calls are given as the source filed them. How the source made its calls: active means hit-call score of the fitted dose curve at least 0.9, where 1 is the maximum; inconclusive means response in the unintended direction; inactive means score below 0.9.

Test [1] addresses human Peroxisome Proliferator-activated Receptor delta (PPARd), PPARD (gene 5467) (UniProt Q03181). The experiment in a line: ATG_PPARd_TRANS: Attagene TRANS-FACTORIAL HepG2 Assay for human Peroxisome Proliferator-activated Receptor delta (PPARd) (AID 2283002). In short, it runs like this:
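Cell-based TRANS reporter: HepG2, transient MRTU transfection, 24 h exposure. Readout = reporter mRNA (RT-PCR/CE, 6-FAM). Gain-of-signal fit vs DMSO control.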

Test [2] addresses Peroxisome proliferator-activated receptor gamma (Homo sapiens) (UniProt P37231). The experiment in a line: ATG_PPARg_TRANS: Attagene TRANS-FACTORIAL HepG2 Assay for human Peroxisome Proliferator-activated Receptor-gamma (PPARg) (AID 2283007). In a few lines: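 Transient transfection of HepG2 with GAL4-UAS-driven reporter units; chemical dosing 24 h; total RNA → oligo(dT) RT → PCR with reporter primers → 6-FAM primer extension → HpaI digest 2 h 37 C → capillary electrophoresis. Positive direction vs DMSO.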

For test [3], the target named is Nuclear receptor subfamily 1 group I member 2 (Homo sapiens) (UniProt O75469). Nature of the test: ATG_PXR_TRANS: Attagene TRANS-FACTORIAL HepG2 Assay for human Pregnane X Receptor (PXR) (AID 2283008). In a few lines: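 HepG2 transfected (FuGene 6) with GAL4-UAS reporter units + PXR-Gal4 chimera; dosed 24 h. Total RNA → oligo(dT) RT → PCR → 6-FAM primer extension → HpaI cut → CE. Gain-of-signal vs DMSO.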

Test [4] has as its target human RAR-related Orphan Receptor beta (RORb), RORB (gene 6096) (UniProt Q92753). The experiment in a line: ATG_RORb_TRANS: Attagene TRANS-FACTORIAL HepG2 Assay for human RAR-related Orphan Receptor beta (RORb) (AID 2283010). In short, it runs like this: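 HepG2, transient MRTU transfection (GAL4-UAS reporters, exogenous NR-Gal4 chimeras); 24 h compound exposure; total RNA → RT-PCR → 6-FAM primer extension → HpaI digest → CE fluorescence. Positive direction vs DMSO baseline.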

Test [5] deals with Retinoic acid receptor RXR-alpha (Homo sapiens) (UniProt P19793). The experiment in a line: ATG_RXRa_TRANS: Attagene TRANS-FACTORIAL HepG2 Assay for human Retinoid X Receptor alpha (RXRa) (AID 2283012). In short, it runs like this:
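Read-out: fluorescent reporter-transcript fragments quantified by capillary electrophoresis after RT-PCR. Transiently transfected HepG2 cells carrying GAL4-UAS reporters and NR-GAL4 chimeras were exposed to chemical for 24 h; activity scored as increase over DMSO.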

In test [6] the target is human Retinoid X Receptor beta (RXRb), RXRB (gene 6257) (UniProt P28702). Nature of the test: ATG_RXRb_TRANS: Attagene TRANS-FACTORIAL HepG2 Assay for human Retinoid X Receptor beta (RXRb) (AID 2283013). In a few lines:
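Read-out: reporter mRNA induction via RT-PCR plus capillary electrophoresis fluorescence, analysed as signal increase relative to DMSO. Cells were human HepG2, transiently transfected with GAL4-UAS reporter constructs and chimeric receptor-Gal4 fusions, dosed for 24 h.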

Test [7] has as its target human Thyroid Receptor alpha (THRa1), THRA (gene 7067) (UniProt P10827). Nature of the test: ATG_THRa1_TRANS: Attagene TRANS-FACTORIAL HepG2 Assay for human Thyroid Receptor alpha (THRa1) (AID 2283014). In a few lines:
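First, HepG2 cells receive multiple GAL4-UAS reporter units and the chimeric receptor. They are then dosed for 24 h, after which RNA is reverse-transcribed, amplified, labelled, HpaI-cut and sized by capillary electrophoresis; gain relative to DMSO is scored.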

The target of test [8] is human RAR-related Orphan Receptor gamma (RORg), RORC (gene 6097) (UniProt P51449). The experiment in a line: ATG_RORg_TRANS: Attagene TRANS-FACTORIAL HepG2 Assay for human RAR-related Orphan Receptor gamma (RORg) (AID 2283011). In short, it runs like this: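 Activity is scored as increase in GAL4-UAS reporter mRNA over DMSO, detected by fluorescent RT-PCR and capillary electrophoresis in HepG2 cells transiently expressing a RORg-Gal4 chimera, 24 h after dosing.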

Test [9] addresses human Retinoic Acid Receptor gamma (RARg), RARG (gene 5916) (UniProt P13631). The experiment in a line: ATG_RARg_TRANS: Attagene TRANS-FACTORIAL HepG2 Assay for human Retinoic Acid Receptor gamma (RARg) (AID 2283009). In short, it runs like this:
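Readout: reporter transcript levels via RT-PCR, 6-FAM primer-extension labelling, HpaI digestion and capillary electrophoresis. Cells: HepG2 carrying transfected RARg-GAL4 chimera plus UAS reporter set. Dosing 24 h; DMSO negative control.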

Sequence of Peroxisome proliferator-activated receptor gamma (Homo sapiens) (P37231 whole entry, looked up, the tested form may be a part): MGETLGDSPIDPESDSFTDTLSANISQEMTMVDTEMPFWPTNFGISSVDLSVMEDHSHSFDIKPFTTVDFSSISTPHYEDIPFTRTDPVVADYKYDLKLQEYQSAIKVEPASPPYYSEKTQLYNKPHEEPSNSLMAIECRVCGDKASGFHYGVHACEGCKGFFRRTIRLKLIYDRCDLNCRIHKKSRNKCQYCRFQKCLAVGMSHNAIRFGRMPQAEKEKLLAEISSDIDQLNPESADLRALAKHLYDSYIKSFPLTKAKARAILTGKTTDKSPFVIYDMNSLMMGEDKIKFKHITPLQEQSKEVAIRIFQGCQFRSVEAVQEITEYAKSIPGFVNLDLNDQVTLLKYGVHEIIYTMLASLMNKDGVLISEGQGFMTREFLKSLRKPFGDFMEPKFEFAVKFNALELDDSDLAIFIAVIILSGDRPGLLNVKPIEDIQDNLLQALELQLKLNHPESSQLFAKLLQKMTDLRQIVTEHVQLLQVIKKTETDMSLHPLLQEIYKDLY
Sequence of Nuclear receptor subfamily 1 group I member 2 (Homo sapiens) (O75469 whole entry, looked up, the tested form may be a part): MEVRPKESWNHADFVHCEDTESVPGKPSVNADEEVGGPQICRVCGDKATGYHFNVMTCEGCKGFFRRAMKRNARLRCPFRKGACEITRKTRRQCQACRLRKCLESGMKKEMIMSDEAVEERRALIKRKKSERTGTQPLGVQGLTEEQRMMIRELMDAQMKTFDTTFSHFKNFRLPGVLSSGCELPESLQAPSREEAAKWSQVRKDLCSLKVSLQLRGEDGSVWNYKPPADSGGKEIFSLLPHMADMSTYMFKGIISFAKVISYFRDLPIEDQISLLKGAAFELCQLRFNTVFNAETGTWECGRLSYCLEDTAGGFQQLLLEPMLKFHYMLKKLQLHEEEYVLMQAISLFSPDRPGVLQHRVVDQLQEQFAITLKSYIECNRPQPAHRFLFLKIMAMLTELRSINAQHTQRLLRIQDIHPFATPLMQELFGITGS
Sequence of human Thyroid Receptor alpha (THRa1), THRA (gene 7067) (P10827 whole entry, looked up, the tested form may be a part): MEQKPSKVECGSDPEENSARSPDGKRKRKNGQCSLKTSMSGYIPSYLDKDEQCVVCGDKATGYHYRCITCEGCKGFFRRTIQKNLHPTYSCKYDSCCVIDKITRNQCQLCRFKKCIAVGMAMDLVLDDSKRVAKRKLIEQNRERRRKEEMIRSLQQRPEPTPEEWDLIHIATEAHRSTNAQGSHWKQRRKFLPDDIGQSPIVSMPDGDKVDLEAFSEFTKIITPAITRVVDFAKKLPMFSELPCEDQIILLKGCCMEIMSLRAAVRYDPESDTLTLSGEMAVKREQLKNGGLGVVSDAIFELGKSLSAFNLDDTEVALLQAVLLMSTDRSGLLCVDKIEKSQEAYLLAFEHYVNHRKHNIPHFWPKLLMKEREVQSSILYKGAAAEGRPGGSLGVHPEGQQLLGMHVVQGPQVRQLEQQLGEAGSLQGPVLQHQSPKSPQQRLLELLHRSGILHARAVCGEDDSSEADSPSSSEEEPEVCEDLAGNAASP
Sequence of human RAR-related Orphan Receptor beta (RORb), RORB (gene 6096) (Q92753 whole entry, looked up, the tested form may be a part): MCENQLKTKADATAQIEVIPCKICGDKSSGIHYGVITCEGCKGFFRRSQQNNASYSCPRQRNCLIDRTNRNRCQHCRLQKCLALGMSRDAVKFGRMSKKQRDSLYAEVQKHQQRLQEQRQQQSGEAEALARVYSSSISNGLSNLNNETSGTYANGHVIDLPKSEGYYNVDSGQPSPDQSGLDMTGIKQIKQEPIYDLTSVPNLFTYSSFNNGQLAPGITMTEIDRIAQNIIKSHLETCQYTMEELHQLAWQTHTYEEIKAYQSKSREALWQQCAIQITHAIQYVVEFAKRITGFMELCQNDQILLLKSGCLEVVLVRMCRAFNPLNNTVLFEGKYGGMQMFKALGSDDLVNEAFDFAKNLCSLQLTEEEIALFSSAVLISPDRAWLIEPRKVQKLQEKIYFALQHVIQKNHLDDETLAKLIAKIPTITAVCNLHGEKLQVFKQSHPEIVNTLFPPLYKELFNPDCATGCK
Sequence of human Retinoid X Receptor beta (RXRb), RXRB (gene 6257) (P28702 whole entry, looked up, the tested form may be a part): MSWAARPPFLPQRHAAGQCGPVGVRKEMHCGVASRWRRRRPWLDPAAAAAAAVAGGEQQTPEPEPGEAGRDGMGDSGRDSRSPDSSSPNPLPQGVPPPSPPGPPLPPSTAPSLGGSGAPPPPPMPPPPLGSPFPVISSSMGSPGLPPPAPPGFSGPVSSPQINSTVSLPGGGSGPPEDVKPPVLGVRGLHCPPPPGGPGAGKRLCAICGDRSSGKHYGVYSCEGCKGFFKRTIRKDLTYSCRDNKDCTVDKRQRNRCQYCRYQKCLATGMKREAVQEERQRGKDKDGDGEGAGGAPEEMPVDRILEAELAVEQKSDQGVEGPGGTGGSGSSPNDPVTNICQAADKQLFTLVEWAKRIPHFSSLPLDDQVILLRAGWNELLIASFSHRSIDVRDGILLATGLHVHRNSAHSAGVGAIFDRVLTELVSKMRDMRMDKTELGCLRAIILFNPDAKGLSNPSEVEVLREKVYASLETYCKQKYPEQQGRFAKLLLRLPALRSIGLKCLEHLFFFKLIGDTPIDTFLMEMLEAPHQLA
Sequence of human Peroxisome Proliferator-activated Receptor delta (PPARd), PPARD (gene 5467) (Q03181 whole entry, looked up): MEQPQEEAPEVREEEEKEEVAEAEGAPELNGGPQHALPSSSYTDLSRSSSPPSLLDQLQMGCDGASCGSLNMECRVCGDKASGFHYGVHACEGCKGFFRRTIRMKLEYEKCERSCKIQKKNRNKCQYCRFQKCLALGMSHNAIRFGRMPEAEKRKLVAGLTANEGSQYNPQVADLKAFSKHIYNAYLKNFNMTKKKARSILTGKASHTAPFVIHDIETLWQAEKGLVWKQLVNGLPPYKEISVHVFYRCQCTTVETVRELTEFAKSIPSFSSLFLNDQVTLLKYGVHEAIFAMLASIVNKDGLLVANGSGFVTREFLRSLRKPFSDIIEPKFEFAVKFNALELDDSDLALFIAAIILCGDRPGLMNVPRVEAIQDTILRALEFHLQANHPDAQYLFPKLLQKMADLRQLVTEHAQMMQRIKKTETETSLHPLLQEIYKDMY
Sequence of human RAR-related Orphan Receptor gamma (RORg), RORC (gene 6097) (P51449 whole entry, looked up, the tested form may be a part): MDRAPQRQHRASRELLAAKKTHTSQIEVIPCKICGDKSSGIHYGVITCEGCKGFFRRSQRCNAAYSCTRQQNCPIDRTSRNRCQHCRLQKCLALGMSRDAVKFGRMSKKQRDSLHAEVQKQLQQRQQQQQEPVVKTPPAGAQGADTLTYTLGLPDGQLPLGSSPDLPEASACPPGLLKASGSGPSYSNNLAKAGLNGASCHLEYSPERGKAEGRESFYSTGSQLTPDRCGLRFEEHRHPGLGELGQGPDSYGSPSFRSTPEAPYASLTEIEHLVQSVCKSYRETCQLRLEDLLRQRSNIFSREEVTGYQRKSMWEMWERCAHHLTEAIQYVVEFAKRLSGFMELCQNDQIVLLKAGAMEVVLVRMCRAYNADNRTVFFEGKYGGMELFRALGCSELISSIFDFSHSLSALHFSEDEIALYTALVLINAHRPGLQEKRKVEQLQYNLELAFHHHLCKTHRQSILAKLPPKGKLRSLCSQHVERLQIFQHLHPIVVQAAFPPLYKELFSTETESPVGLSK
Sequence of Retinoic acid receptor RXR-alpha (Homo sapiens) (P19793 whole entry, looked up, the tested form may be a part): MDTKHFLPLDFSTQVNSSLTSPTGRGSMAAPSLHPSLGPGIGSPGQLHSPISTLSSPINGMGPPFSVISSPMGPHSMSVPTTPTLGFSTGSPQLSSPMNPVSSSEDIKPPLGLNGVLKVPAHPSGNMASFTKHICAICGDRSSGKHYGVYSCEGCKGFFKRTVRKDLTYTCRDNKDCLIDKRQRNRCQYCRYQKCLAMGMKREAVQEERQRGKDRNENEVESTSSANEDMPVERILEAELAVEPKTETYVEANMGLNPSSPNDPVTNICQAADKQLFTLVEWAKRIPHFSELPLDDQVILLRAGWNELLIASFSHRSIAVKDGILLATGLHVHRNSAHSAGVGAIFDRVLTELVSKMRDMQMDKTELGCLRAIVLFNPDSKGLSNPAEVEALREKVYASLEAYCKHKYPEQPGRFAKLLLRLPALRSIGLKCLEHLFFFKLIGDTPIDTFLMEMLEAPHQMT
Sequence of human Retinoic Acid Receptor gamma (RARg), RARG (gene 5916) (P13631 whole entry, looked up, the tested form may be a part): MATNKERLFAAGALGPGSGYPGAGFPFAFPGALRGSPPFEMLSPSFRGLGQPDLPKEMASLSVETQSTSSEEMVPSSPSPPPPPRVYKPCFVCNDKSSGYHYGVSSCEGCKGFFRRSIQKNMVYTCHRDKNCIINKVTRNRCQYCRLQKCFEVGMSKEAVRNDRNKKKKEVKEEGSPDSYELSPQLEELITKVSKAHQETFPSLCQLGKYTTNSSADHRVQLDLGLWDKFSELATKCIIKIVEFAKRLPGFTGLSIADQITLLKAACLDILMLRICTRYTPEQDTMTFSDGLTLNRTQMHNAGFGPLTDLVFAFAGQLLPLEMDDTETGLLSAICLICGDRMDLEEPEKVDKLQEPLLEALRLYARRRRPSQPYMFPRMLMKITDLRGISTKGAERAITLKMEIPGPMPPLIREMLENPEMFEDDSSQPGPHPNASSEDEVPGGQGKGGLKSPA

For `C=C1CC[C@H]2O[C@]2(C)CC[C@@H]2[C@@H]1CC2(C)C`, the outcome in test [1], in [2], in test [3], in test [4], in [5] and in test [7] was inactive. Moreover, the half-maximal activity concentration (AC50) in test [6] is 100 µM (active).

`CCC(C)(C)c1cc(O)c(C(C)(C)CC)cc1O`: the result in [1], in [2], in test [5] and in test [7] was inactive. Besides, the AC50 in test [3] is 7.37 µM (active); in test [6], 59.9 µM (active).

Regarding `CC(C)N1C(=O)c2ccccc2C1=O`, the call in [1], in [3], in test [4], in test [6] and in [7] was inactive.

With `Brc1cc(Br)cc(Br)c1`, the result in test [1], in test [2], in test [3], in [8], in test [5] and in test [7] was inactive. For the same compound, in test [6], the AC50 was 59.7 µM (active).

Turning to `O=C1Cc2ccccc2C1`, the compound was classed as inactive in [1], in test [2], in test [8], in test [5] and in test [6]. Moreover, the AC50 in test [3] was 27.9 µM (active).

Regarding `COc1ccc2[nH]cc(CCNC(C)=O)c2c1`, the compound was classed as inactive in test [1], in test [2], in test [3], in test [6] and in [7].

Consider `CCC(=O)OC(C)(C)C1CC=C(C)CC1` (stereo not drawn), for which the outcome in [1], in [4], in test [5] and in [6] was inactive. For the same compound, in test [3], the AC50 is 33.1 µM (active).

As to `CC(C)(O)C(=O)c1ccc(OCCO)cc1`, the compound was classed as inactive in test [1], in [3], in test [8] and in [5].

On to `Cc1cc(O)c(C)c(C)c1O`, for which the outcome in test [1], in test [8], in [5] and in [6] was inactive. Further, the AC50 in test [3] was 22 µM (active).

Take `CCCCCCC(C)O` (stereo not drawn): the result in test [1], in test [2], in [3], in test [5] and in test [6] was inactive.

As for `[O-]/[N+](=N\O)c1ccccc1`, the outcome in [1], in test [3], in test [8] and in test [6] was inactive. For the same compound, the AC50 in test [2] is 16.6 µM (active).

Consider `CCCCCCCOC(C)=O`, for which the result in test [1], in test [2], in test [3], in test [5], in test [6] and in [7] was inactive.

As to `CC(C)(O)CCc1ccccc1`, the result in test [1], in test [2], in [3], in test [8] and in test [6] was inactive.

As to `C[N+](C)(C)CCO`, the result in test [1], in [3], in test [8] and in test [5] was inactive.

Regarding `CC(=O)C1=C(C)[C@@H]2C[C@@]3(C1)[C@H](C)CC[C@H]3C2(C)C`, the result in [1], in test [5] and in test [7] was inactive. The AC50 in test [2] was 100 µM (active); in test [3], 2.1 µM (active); in [6], 21.4 µM (active).

Consider `CC(C)C(=O)OCC=Cc1ccccc1`, for which the result in test [1], in test [2], in test [8] and in [5] was inactive. Also, in [3], the AC50 was 22.1 µM (active).

On to `C1CCCNCC1`, for which the result in test [1], in test [2], in [8] and in [7] was inactive.

`CN(C)c1ccc(C=O)cc1`: the call in [1], in test [3], in test [8], in test [5], in test [6] and in test [7] was inactive.

On to `CCCCCC(=O)O[C@]1(C(C)=O)CC[C@H]2[C@@H]3CCC4=CC(=O)CC[C@]4(C)[C@H]3CC[C@@]21C`, for which the call in test [1] and in [5] was inactive. Moreover, the results for the AC50 in [2] and in test [3] were 3.22 µM (active) and 0.313 µM (active), respectively.

Regarding `CC1(C)CC(=O)CC(C)(C)N1`, the compound was classed as inactive in test [1], in test [2], in [3] and in test [8].

Regarding `CCCCCCCCOC(C)=O`, the call in test [1], in test [2], in test [5], in test [6] and in test [7] was inactive.

Consider `Cc1cccc(C)c1`, for which the outcome in test [1], in [2] and in test [7] was inactive.

Consider `CC(=O)OC/C=C(C)/C=C/C=C(C)/C=C/C1=C(C)CCCC1(C)C`, for which the compound was called inactive in test [1] and in test [5]. Also, the AC50 in [2] is 27.3 µM (active); in test [3], 0.418 µM (active).

`Cc1cc(N)n(-c2ccccc2)n1`: the result in test [1], in test [2], in [3], in test [4], in [8] and in test [6] was inactive. In test [7], the result was inactive.

With `CC(O)CNCC(C)O` (stereo not drawn), the outcome in [1], in test [2], in test [3], in test [8], in [5] and in [6] was inactive.

Turning to `CC(C)=CC(=O)O`, the compound was called inactive in test [1], in [2], in test [3] and in test [5].

Turning to `CC/C=C\CCOC(C)OCC` (stereo not drawn), the outcome in [1], in [3], in test [4] and in test [5] was inactive.

`CC1=CC[C@@H](C(C)(C)O)CC1`: the result in test [1], in test [2], in test [3], in [6] and in [7] was inactive.

As for `O=c1cc(-c2ccc(O)cc2)oc2cc(O)cc(O)c12`, the result in test [1], in test [9], in test [5], in test [6] and in [7] was inactive. In addition, in test [2], the AC50 is 18.2 µM (active).
